Experimental findings from PubChem BioAssay (NCATS) are described below.

Active and inactive are the calls of the source. Calls come from the whole dose curve; as a rule, active = well fitted curve in the direction sought with a large enough effect (not every such curve was filed as active); inconclusive = small, poorly fitted or top-dose-only effect, or effect the other way, or another doubt; inactive = no such curve, though single readings can be large or run the other way. Residues, ends and D or L forms follow the SMILES beside them. *: point of attachment. Cbz = O=C(OCc1ccccc1)*

Pyruvate kinase PKM (Homo sapiens), sequence (P14618 whole entry, looked up): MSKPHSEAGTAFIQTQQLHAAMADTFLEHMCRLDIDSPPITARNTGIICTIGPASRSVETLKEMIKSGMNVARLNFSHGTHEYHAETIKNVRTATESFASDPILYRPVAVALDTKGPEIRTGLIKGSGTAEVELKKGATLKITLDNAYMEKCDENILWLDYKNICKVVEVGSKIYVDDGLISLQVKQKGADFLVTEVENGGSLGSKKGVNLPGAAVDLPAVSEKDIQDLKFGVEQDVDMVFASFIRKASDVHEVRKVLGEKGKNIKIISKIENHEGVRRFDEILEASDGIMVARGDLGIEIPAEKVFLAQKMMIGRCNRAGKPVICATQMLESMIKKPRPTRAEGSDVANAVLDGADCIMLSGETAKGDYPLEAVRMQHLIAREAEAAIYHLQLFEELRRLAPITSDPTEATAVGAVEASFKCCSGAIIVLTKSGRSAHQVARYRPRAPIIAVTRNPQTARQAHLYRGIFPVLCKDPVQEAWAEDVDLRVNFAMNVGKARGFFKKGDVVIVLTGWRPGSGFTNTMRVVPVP

This assay deals with Pyruvate kinase PKM (Homo sapiens) (UniProt P14618). As to the kind of experiment: qHTS Assay for Activators of Human Muscle Pyruvate Kinase (AID 954). Particulars: purified human muscle pyruvate kinase, luciferase-coupled luminescence, 1 h; series mostly up to 57.5 µM. A digest of the protocol:
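Reaction: 0.1 nM purified PKM2 with 0.5 mM phosphoenolpyruvate and 0.1 mM ADP, room temperature, 1 h. Readout: luciferase-based ATP luminescence after stop reagent. Activators judged against a 0.3 nM enzyme column.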
Background: In qHTS, concentration-response curves come from the screen itself.
As to `Oc1ccc(Cn2cc[nH]c2=S)cc1`, the compound was classed as inactive.
Regarding `O=C(OCCN1CCOCC1)C1(c2ccccc2)CCCCC1`, the compound was called inactive.
Regarding `COc1ccc2c(c1)c(CC(=O)O)c(C)n2Cc1ccc(Cl)cc1`, the result was inactive.
In the case of `Fc1ccc(CN(C2=NCCN2)c2c(Cl)cccc2Cl)cc1` it was “inactive”.
In the case of `Nc1ccc2c3c(cccc13)C(=O)NC2=O` it was “inactive”; in that of `c1ccc(CN2CCC3(CCCc4ccccc43)CC2)cc1`, “inactive”.
In the case of `NC(N)=[N+]1CCc2ccccc2C1` it was “inactive”.
As to `CCCCCCCCCCC/C=C\C(C)(C)/C=C\CCCC(=O)O`, the result was inactive.
In the case of `N[C@@H](CS(=O)O)C(=O)O` it was “inactive”; in that of `c1ccc2c(c1)CC(N1CCN(c3cccc4c3OCCO4)CC1)C2`, “inactive”.
On to `COc1ccc(C(=O)NCc2cccnc2)cc1C(=O)NCc1cccnc1`, for which the call was inactive.
In the case of `N[C@@H](Cc1c[nH]c2ccccc12)C(=O)O` it was “inactive”.
Regarding `NC(=O)CNCCC(c1ccccc1)c1ccccc1`, the outcome was inactive.
Regarding `COc1ccccc1N1CCN(CCCCN2C(=O)c3ccccc3C2=O)CC1`, the call was inactive.
The entry for `N#C/C(=C\c1ccc(O)c(O)c1)C(=O)NCCCNC(=O)/C(C#N)=C/c1ccc(O)c(O)c1` is “inactive”; for `N[C@@H](Cc1ccc(O)c(I)c1)C(=O)O` it is “inactive”.
The entry for `COc1cc(/C=C(\C#N)C(=O)c2ccc(O)c(O)c2)cc(I)c1O` is “inactive”.
In the case of `O=c1onc2n1-c1cc(Br)ccc1OC2` it was “inactive”.
Regarding `C[C@H](O)C(=O)C1=Nc2c(nc(N)[nH]c2=O)NC1`, the outcome was inactive.
The entry for `CC(N)=O` is “inactive”; for `CC(C)[C@H](NC(=O)OCc1ccccc1)C(=O)N[C@H](C=O)Cc1ccccc1` (Cbz-Val-Phe-aldehyde) it is “inactive”.
